Calls of active or inactive are those of the source. The calls were made as follows: active = hit-call score of the fitted dose curve at least 0.9, where 1 is the maximum; inactive = score below 0.9.
Columns and labels:
Details in all cases: mRNA level, 48 h; actives raise or lower the signal
[1] = read-out: matrix metalloproteinase-3 (MMP3), MMP3 (gene 4314); assay: LTEA_HepaRG_MMP3: Life Technologies and Expression Analysis (LTEA) Assay for matrix metalloproteinase-3 (MMP3) using HepaRG (AID 2283519)
In short: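 Differentiated human HepaRG cells, plated 48 h on collagen I, were exposed in duplicate for 48 h in serum-free induction medium to eight half-log concentrations up to 100 uM in 0.5% DMSO. MMP3 mRNA was quantified by TaqMan qRT-PCR, normalised to ACTB, GAPDH and POLR2A.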

[2] = read-out: Paternally Expressed 10 (PEG10), PEG10 (gene 23089); assay: LTEA_HepaRG_PEG10: Life Technologies and Expression Analysis (LTEA) Assay for Paternally Expressed 10 (PEG10) using HepaRG (AID 2283520)
In short: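 Differentiated HepaRG cells, plated 48 h then switched to serum-free induction medium, were exposed in duplicate for 48 h to eight half-log concentrations topping at 100 uM in 0.5% DMSO. PEG10 mRNA was quantified by TaqMan qRT-PCR, normalised to ACTB, GAPDH and POLR2A.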

[3] = read-out: Nuclear factor NF-kappa-B p105 subunit (Homo sapiens) (UniProt P19838); assay: LTEA_HepaRG_NFKB1: Life Technologies and Expression Analysis (LTEA) Assay for Nuclear Factor Kappa B Subunit 1 (NFKB1) using HepaRG (AID 2283521);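 also: TaqMan qRT-PCR transcript normalised to ACTB GAPDH and POLR2A housekeeping genes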
In short: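 Human HepaRG cells receive eight half-log concentrations, highest 100 uM, for 48 h. NFKB1 expression is then quantified by qRT-PCR and analysed for up- or down-regulation relative to 0.5% DMSO vehicle.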

[4] = read-out: Protein phosphatase 2A (PPP2R4), PTPA (gene 5524); assay: LTEA_HepaRG_PPP2R4: Life Technologies and Expression Analysis (LTEA) Assay for Protein phosphatase 2A (PPP2R4) using HepaRG (AID 2283522)
In short: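 Differentiated HepaRG cells in serum-free induction medium were exposed in duplicate for 48 h to eight concentrations, top 100 uM with half-log dilutions, in 0.5% DMSO. PPP2R4 mRNA was quantified by TaqMan qRT-PCR, normalized to ACTB, GAPDH and POLR2A.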

[5] = read-out: Phosphatase and tensin (PTEN), PTEN (gene 5728); assay: LTEA_HepaRG_PTEN: Life Technologies and Expression Analysis (LTEA) Assay for Phosphatase and tensin (PTEN) using HepaRG (AID 2283523)
In short: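 Differentiated human HepaRG cells, plated 48 h then switched to serum-free induction medium, were exposed in duplicate for 48 h to eight half-log concentrations up to 100 uM in 0.5% DMSO. PTEN mRNA measured by TaqMan qRT-PCR, normalized to ACTB/GAPDH/POLR2A, bidirectional fit versus DMSO.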

[6] = read-out: solute carrier (SLC22A1), SLC22A1 (gene 6580); assay: LTEA_HepaRG_SLC22A1: Life Technologies and Expression Analysis (LTEA) Assay for solute carrier (SLC22A1) using HepaRG (AID 2283524)
In short: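 Human HepaRG cells were plated 48 h, switched to serum-free induction medium, then exposed in duplicate for 48 h to 8-point half-log series from 100 uM in 0.5% DMSO. SLC22A1 mRNA measured by qRT-PCR, normalized to ACTB/GAPDH/POLR2A, fitted bidirectionally versus DMSO.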

[7] = read-out: Pyruvate Dehydrogenase Kinase 4 (PDK4), PDK4 (gene 5166); assay: LTEA_HepaRG_PDK4: Life Technologies and Expression Analysis (LTEA) Assay for Pyruvate Dehydrogenase Kinase 4 (PDK4) using HepaRG (AID 2283525)
In short: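 Differentiated human HepaRG cells, pre-cultured 48 h, were exposed in duplicate for 48 h in serum-free induction medium to eight half-log concentrations up to 100 uM in 0.5% DMSO. PDK4 mRNA was quantified by qRT-PCR, normalized to ACTB, GAPDH and POLR2A, bidirectional fitting versus DMSO.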

[8] = read-out: NAD(P)H dehydrogenase [quinone] 1 (NQO1), NQO1 (gene 1728); assay: LTEA_HepaRG_NQO1: Life Technologies and Expression Analysis (LTEA) Assay for NAD(P)H dehydrogenase [quinone] 1 (NQO1) using HepaRG (AID 2283526)
In short: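 Differentiated HepaRG cells, plated 48 h and then switched to serum-free induction medium, were exposed in duplicate for 48 h to 8-point half-log concentrations up to 100 uM in 0.5% DMSO. mRNA measured by qRT-PCR, normalized to ACTB, GAPDH, POLR2A; bidirectional fit versus DMSO.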

[9] = read-out: Nuclear factor erythroid 2-related factor 2 (Homo sapiens) (UniProt Q16236); assay: LTEA_HepaRG_NFE2L2: Life Technologies and Expression Analysis (LTEA) Assay for Nuclear factor erythroid 2-related factor 2 (NFE2L2) Transcription Factor using HepaRG (AID 2283527)
In short: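 Differentiated human HepaRG cells in serum-free induction medium were exposed for 48 h to eight concentrations (top 100 uM, half-log dilutions, 0.5% DMSO), in duplicate. NFE2L2 mRNA was quantified by TaqMan qRT-PCR, normalized to ACTB, GAPDH and POLR2A, with bidirectional fitting versus DMSO.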

[10] = read-out: succinate dehydrogenase complex iron sulfur subunit B (SDHB), SDHB (gene 6390); assay: LTEA_HepaRG_SDHB: Life Technologies and Expression Analysis (LTEA) Assay for succinate dehydrogenase complex iron sulfur subunit B (SDHB) using HepaRG (AID 2283528)
In short: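 A human HepaRG culture in serum-free induction medium received test chemicals for 48 h over an eight-point range capped at 100 uM. SDHB expression change was quantified by qRT-PCR.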

[11] = read-out: Signal transducer and activator of transcription 3 (Homo sapiens) (UniProt P40763); assay: LTEA_HepaRG_STAT3: Life Technologies and Expression Analysis (LTEA) Assay for Signal transducer and activator of transcription (STAT3) using HepaRG (AID 2283529)
In short: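 Differentiated human HepaRG cells in serum-free induction medium were exposed in duplicate for 48 h to eight half-log concentrations up to 100 uM in 0.5% DMSO. STAT3 mRNA was quantified by TaqMan qRT-PCR, normalized to ACTB, GAPDH and POLR2A, and fitted bidirectionally against DMSO.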

[12] = read-out: solute carrier (SLCO1B1), SLCO1B1 (gene 10599); assay: LTEA_HepaRG_SLCO1B1: Life Technologies and Expression Analysis (LTEA) Assay for solute carrier (SLCO1B1) using HepaRG (AID 2283530)
In short: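 Gain or loss of SLCO1B1 mRNA is fitted against the 0.5% DMSO vehicle in human HepaRG liver cells treated 48 h at up to 100 uM in half-log steps. Expression comes from qRT-PCR normalized to endogenous controls.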

[13] = read-out: sulfotransferase 2A1 (SULT2A1), SULT2A1 (gene 6822); assay: LTEA_HepaRG_SULT2A1: Life Technologies and Expression Analysis (LTEA) Assay for sulfotransferase 2A1 (SULT2A1) using HepaRG (AID 2283531)
In short: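 Cells were plated and cultured 48 h, switched to serum-free induction medium, then dosed in duplicate for 48 h (8 concentrations, max 100 uM). RNA was isolated and SULT2A1 expression measured by qRT-PCR; gain or loss of signal fitted relative to DMSO.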

[14] = read-out: Transforming Growth Factor (TGFA), TGFA (gene 7039); assay: LTEA_HepaRG_TGFA: Life Technologies and Expression Analysis (LTEA) Assay for Transforming Growth Factor (TGFA) using HepaRG (AID 2283532)
In short: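 Differentiated human HepaRG cells, plated 48 h then switched to serum-free induction medium, were exposed in duplicate for 48 h to 8-point half-log series from 100 uM in 0.5% DMSO. TGFA mRNA measured by qRT-PCR, normalized to ACTB/GAPDH/POLR2A, bidirectional fit versus DMSO.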

[15] = read-out: Transforming Growth Factor (TGFB1), TGFB1 (gene 7040); assay: LTEA_HepaRG_TGFB1: Life Technologies and Expression Analysis (LTEA) Assay for Transforming Growth Factor (TGFB1) Transporter using HepaRG (AID 2283533)
In short: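 Expression change of TGFB1 in human HepaRG cells is measured after a 48 h chemical exposure, up to 100 uM in 0.5% DMSO vehicle. Curves are fitted in both directions relative to the DMSO baseline.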

[16] = read-out: Tumor necrosis factor receptor 1 (TNFRSF1A), TNFRSF1A (gene 7132); assay: LTEA_HepaRG_TNFRSF1A: Life Technologies and Expression Analysis (LTEA) Assay for Tumor necrosis factor receptor 1 (TNFRSF1A) using HepaRG (AID 2283535)
In short: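 Expression of TNFRSF1A in human HepaRG liver cells was measured by qRT-PCR 48 h after chemical dosing (maximum 100 uM). Bidirectional curve fitting used 0.5% DMSO as baseline.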

[17] = read-out: Thyroid Hormone Responsive (THRSP), THRSP (gene 7069); assay: LTEA_HepaRG_THRSP: Life Technologies and Expression Analysis (LTEA) Assay for Thyroid Hormone Responsive (THRSP) using HepaRG (AID 2283536)
In short: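 Differentiated human HepaRG cells were exposed in duplicate for 48 h in serum-free induction medium to eight concentrations (top 100 uM, half-log steps, 0.5% DMSO). Expression was quantified by TaqMan qRT-PCR, normalized to ACTB, GAPDH and POLR2A, with bidirectional fitting against DMSO.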

[18] = read-out: Cellular tumor antigen p53 (Homo sapiens) (UniProt P04637); assay: LTEA_HepaRG_TP53: Life Technologies and Expression Analysis (LTEA) Assay for Tumor Protein P53 (TP53) using HepaRG (AID 2283537)
In short: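 Gain or loss of TP53 mRNA signal is scored relative to 0.5% DMSO after 48 h chemical treatment of HepaRG liver cells, tested in duplicate at eight half-log concentrations up to 100 uM.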

[19] = read-out: UDP glucuronosyltransferase (UGT1A1), UGT1A1 (gene 54658); assay: LTEA_HepaRG_UGT1A1: Life Technologies and Expression Analysis (LTEA) Assay for UDP glucuronosyltransferase (UGT1A1) using HepaRG (AID 2283538)
In short: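 Differentiated human HepaRG cells in serum-free induction medium were exposed in duplicate for 48 h to eight half-log concentrations up to 100 uM in 0.5% DMSO. UGT1A1 mRNA was quantified by TaqMan qRT-PCR, normalized to ACTB, GAPDH and POLR2A, and fitted bidirectionally against DMSO.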

[20] = read-out: TIMP1, TIMP1 (gene 7076); assay: LTEA_HepaRG_TIMP1: Life Technologies and Expression Analysis (LTEA) Assay for TIMP1 using HepaRG (AID 2283534);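 also: TaqMan qRT-PCR signal normalized to ACTB GAPDH and POLR2A housekeeping genes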
In short: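 We dosed human liver HepaRG cultures for 48 hours with up to 100 uM test chemical and measured TIMP1 expression by qRT-PCR. Activity in either direction is fitted relative to the 0.5% DMSO vehicle.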

Measured: AC50

Chain of Cellular tumor antigen p53 (Homo sapiens) (P04637 whole entry, looked up): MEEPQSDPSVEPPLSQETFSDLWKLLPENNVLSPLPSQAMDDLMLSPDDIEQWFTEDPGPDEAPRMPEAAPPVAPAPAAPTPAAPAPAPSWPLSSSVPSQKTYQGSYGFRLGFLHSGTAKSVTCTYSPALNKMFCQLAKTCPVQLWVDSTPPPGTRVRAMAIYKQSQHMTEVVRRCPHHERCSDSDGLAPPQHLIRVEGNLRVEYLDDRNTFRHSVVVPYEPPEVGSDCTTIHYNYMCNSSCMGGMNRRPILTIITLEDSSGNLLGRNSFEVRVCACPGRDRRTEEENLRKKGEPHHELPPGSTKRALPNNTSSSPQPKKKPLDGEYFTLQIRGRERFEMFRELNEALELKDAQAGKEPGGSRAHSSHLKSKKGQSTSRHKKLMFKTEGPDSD
Chain of Signal transducer and activator of transcription 3 (Homo sapiens) (P40763 whole entry, looked up): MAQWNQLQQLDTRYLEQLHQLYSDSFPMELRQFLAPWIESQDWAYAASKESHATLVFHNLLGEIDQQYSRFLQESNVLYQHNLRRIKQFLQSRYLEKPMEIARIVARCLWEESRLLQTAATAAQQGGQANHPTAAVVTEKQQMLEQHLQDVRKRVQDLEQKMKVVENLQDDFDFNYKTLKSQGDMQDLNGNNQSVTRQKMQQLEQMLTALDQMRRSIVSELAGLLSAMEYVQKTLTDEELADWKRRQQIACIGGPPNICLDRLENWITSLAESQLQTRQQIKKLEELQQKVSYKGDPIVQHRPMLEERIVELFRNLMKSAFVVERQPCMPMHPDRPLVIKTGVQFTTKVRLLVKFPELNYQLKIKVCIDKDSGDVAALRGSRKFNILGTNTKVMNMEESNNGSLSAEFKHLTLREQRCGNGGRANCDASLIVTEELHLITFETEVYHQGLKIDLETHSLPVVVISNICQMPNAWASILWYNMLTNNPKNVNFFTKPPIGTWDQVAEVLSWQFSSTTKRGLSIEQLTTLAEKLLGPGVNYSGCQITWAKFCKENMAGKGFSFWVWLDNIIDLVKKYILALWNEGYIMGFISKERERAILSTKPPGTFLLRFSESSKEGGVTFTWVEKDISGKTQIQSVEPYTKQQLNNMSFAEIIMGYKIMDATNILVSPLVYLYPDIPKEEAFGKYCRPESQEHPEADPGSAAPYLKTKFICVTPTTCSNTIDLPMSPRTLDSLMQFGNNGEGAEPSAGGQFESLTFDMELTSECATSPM
Chain of Nuclear factor erythroid 2-related factor 2 (Homo sapiens) (Q16236 whole entry, looked up): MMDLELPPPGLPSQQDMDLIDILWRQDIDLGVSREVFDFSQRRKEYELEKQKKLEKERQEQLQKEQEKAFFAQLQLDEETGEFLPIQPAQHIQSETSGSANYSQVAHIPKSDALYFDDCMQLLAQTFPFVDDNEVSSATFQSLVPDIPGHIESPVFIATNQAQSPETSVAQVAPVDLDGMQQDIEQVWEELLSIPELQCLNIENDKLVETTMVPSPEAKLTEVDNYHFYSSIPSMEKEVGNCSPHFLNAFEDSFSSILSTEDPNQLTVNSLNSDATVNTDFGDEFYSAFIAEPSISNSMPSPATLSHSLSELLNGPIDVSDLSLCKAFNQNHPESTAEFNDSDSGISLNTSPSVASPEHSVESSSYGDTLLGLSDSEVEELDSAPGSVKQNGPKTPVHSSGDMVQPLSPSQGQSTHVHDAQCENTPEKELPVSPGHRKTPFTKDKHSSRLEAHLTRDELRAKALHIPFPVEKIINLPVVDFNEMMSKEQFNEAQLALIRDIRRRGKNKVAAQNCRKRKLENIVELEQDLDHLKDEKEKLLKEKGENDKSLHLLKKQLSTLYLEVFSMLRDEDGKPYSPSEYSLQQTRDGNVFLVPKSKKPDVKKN
Chain of Nuclear factor NF-kappa-B p105 subunit (Homo sapiens) (P19838 whole entry, looked up): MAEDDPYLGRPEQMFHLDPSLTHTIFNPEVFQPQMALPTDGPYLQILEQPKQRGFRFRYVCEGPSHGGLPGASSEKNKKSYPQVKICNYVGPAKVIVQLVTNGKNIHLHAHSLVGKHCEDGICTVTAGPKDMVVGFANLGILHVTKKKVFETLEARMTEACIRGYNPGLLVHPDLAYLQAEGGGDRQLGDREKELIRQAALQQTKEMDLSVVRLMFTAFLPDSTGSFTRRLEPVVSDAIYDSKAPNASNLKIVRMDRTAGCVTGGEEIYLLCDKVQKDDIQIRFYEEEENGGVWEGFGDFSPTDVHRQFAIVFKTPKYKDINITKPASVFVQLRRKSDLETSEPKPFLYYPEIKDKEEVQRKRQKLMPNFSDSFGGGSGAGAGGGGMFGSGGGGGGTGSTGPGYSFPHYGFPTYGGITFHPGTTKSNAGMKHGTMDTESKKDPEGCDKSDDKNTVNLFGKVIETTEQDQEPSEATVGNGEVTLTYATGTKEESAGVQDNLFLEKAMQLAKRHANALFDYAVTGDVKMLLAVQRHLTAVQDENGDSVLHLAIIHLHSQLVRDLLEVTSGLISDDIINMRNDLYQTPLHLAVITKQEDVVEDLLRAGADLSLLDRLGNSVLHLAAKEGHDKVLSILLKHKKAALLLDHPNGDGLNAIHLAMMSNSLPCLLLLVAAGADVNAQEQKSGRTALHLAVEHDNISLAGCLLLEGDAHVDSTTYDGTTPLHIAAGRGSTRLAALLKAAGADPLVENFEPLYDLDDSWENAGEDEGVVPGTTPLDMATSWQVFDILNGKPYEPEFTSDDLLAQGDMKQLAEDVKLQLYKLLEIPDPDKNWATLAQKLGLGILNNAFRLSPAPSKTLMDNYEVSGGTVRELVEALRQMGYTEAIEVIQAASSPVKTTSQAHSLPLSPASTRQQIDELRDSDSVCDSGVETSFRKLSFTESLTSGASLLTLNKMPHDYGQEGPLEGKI

OC(c1ccc(Cl)cc1)(c1ccc(Cl)cc1)C(Cl)(Cl)Cl
active: [1] 50 µM | [5] 78.4 µM | [6] 81.9 µM | [7] 80.5 µM | [8] 93 µM | [9] 71 µM | [12] 81.6 µM | [13] 93.9 µM | [14] 70.5 µM | [15] 50 µM | [16] 50 µM | [18] 50 µM | [19] 85.3 µM
inactive: [2] | [3] | [4] | [10] | [11] | [17]

N#Cc1c[nH]cc1-c1cccc2c1OC(F)(F)O2
active: [2] 74.2 µM | [6] 40.7 µM | [7] 83.9 µM | [9] 84.7 µM | [12] 50 µM | [13] 50 µM | [17] 18 µM | [18] 71.3 µM
inactive: [1] | [3] | [4] | [5] | [8] | [10] | [11] | [14] | [16]

CC(C)Nc1nc(Cl)nc(NC(C)C)n1
inactive: [1] | [4] | [5] | [6] | [7] | [8] | [9] | [10] | [11] | [13] | [14] | [15] | [20] | [16] | [17] | [18]
active: [2] 27.2 µM

Source: PubChem BioAssay (EPA / NIEHS)
